The campaign covered roughly 53,000 compounds. About 900 (1.7%) showed an effect of 50% or more. For the sample, strong results were picked, then their nearest neighbours and some compounds at random.

The experiment has as its system Mycobacterium tuberculosis. The experiment in a line: Cornell - Phenotypic assay to identify agents that inhibit growth of Mycobacterium tuberculosis. The experiment is classed as functional. More on the design: scale not given: direction of the effect not stated beside the values. The note with it: 10 mM as filed; unlikely as a test dose.
With `Cc1ncc(CN2CCC(c3nc(O)cc(-c4ccsc4)n3)CC2)cn1`, the “Percent Effect” value is 21.36%.
Take `FC1(F)CCN(Cc2cccnc2)CC12CCN(c1ccccc1)C2.O=C(O)C(F)(F)F.O=C(O)C(F)(F)F.O=C(O)C(F)(F)F` (stereo not drawn): the “Percent Effect” value is given as 59.15%.
Take `CCC(NC(=O)Nc1ccc(OC)c(C)c1)c1ccncc1` (stereo not drawn): the “Percent Effect” value is recorded as 89.35%.
To `CN(Cc1nc(C(F)(F)F)cs1)C(=O)CCc1ccccn1` belongs 3.481%; to `CN(Cc1cccc(F)c1)C(=O)CN1CCCCC1Cn1cncn1` (stereo not drawn), -21.34%; to `COc1cccc(C(=O)N2C[C@@H](c3ccccc3)[C@@H]3NCCCC[C@@H]32)c1`, 4.696%.
As for `CCCN(CC(=O)NC)C(=O)c1ccc(-c2nc(C)cs2)cc1`, the “Percent Effect” value is on record as 8.736%.
With `Cc1ccc(-c2noc(C3CCN3C(=O)c3c(C)noc3C)n2)s1` (stereo not drawn), the “Percent Effect” value was 48.41%.
As for `O=C(O)COc1ccccc1CN1CCCC1c1ccncn1` (stereo not drawn), the “Percent Effect” value was -19.71%.
To `COc1cccc(NC(=O)c2nc3ccccc3n(C)c2=O)c1` belongs 19.08%.
Regarding `COc1ccc(-c2nc(CN3CCCC(OC)C3)c(C)o2)c(F)c1` (stereo not drawn), the “Percent Effect” value is on record as 56.05%.
To `Cc1cc(C)n(C2CN(Cc3nc4cc(Cl)ccc4n3C)C2)n1` belongs -28.71%.
Consider `CCOCCN1CCN(CCc2ccc3c(c2)CCO3)CC1`, for which the “Percent Effect” value came to -8.246%.
For `Cc1nn(C)c(N(C)C)c1CNCc1ccnc(N2CCOCC2)c1`, the “Percent Effect” value stood at 31.35%.
On to `Cc1ccc(S(=O)(=O)NCC(O)c2ccoc2)s1` (stereo not drawn), for which the “Percent Effect” value is 10.79%.
As to `COCCO[C@@H]1CCN(C(=O)c2ccnnc2)[C@H]1Cc1cnn(C)c1`, the “Percent Effect” value is listed as 2.018%.
Regarding `CC1CC(=O)c2cc(C(=O)N3CCN(C)CC3)c(=O)[nH]c2C1` (stereo not drawn), the “Percent Effect” value is recorded as 4.231%.
Consider `COCCn1c(CN2CCCO2)cnc1S(=O)(=O)CC1CCCCC1`, for which the “Percent Effect” value was determined as 19.4%.
As for `CCCc1nc(C)c(C(=O)NCCN2CCN(CC)CC2)s1`, the “Percent Effect” value amounted to 13.14%.
As for `Cc1cc(-c2ccc(=O)n(CCNC(=O)C3CC3)n2)c(C)o1`, the “Percent Effect” value was found to be 55.53%.
`Cc1cnn(CC2CCCN2C(=O)c2ccc3nnc(C)n3c2)c1` (stereo not drawn): the “Percent Effect” value was determined as 107.3%.
Take `N#Cc1c(Cl)nsc1NCc1ccc(N2CCC(CO)CC2)cc1`: the “Percent Effect” value worked out at 51.2%.
For `CCCN(C(=O)c1cccnc1)c1nc2c(s1)CCc1c-2cnn1C`, the “Percent Effect” value is 30.71%.
Take `COc1ccc(C2CN(c3ncccn3)CCN2C(C)=O)cc1` (stereo not drawn): the “Percent Effect” value is on record as -24.16%.
To `Cc1nc(N(C)C)cc(C2(C)CCNCC2)n1` belongs 3.518%.
Next, `Cc1ncc(S(=O)(=O)Nc2ccnn2C(C)C)[nH]1`: 85.6%.
`COc1cccc(CCC2CCCN(C(C)=O)C2)c1` (stereo not drawn): the “Percent Effect” value turned out to be 19.46%.
Turning to `Cn1ncc2c1CN(Cc1ccc(F)cc1)CC2COCC1CC1.O=C(O)C(F)(F)F.O=C(O)C(F)(F)F` (stereo not drawn), the “Percent Effect” value was -21.09%.
Regarding `CNc1ncc(C(=O)N2CCOC(C(=O)N3CCCCCC3)C2)cn1` (stereo not drawn), the “Percent Effect” value was -4.246%.
For the compound `N[C@H]1CC[C@@H](n2cc(C(=O)N[C@H]3CCCc4ccccc43)nn2)CC1`, the “Percent Effect” value is reported as 52.81%.
Next, `CN1CCCC(c2nccnc2-c2cccc(C(F)(F)F)c2)C1` (stereo not drawn): 32.41%; `Cc1noc(C)c1CN(Cc1cccs1)C1CCS(=O)(=O)C1` (stereo not drawn): -24.86%.
On to `CN(C)c1nccc(C2CCN(C3CCCCC3O)CC2)n1` (stereo not drawn), for which the “Percent Effect” value stood at -26.39%.
Next, `Cn1ncnc1NCc1ccc(Cl)cc1`: -4.993%; `CCOC(=O)C1CCN(C(=O)c2cc(F)ccc2-n2cnnn2)CC1`: -0.0971%; `CC(=O)N1CCC(c2nc(C)cc(-c3ccccc3C(=O)O)n2)CC1`: -42.06%.
Next, `Cc1nn(C2CCS(=O)(=O)C2)c(O)c1CCc1ccccc1` (stereo not drawn): 6.158%; `COc1cccc(CC2CN(C3CC(C)(C)NC(C)(C)C3)CCO2)c1` (stereo not drawn): -51.86%.
Take `O=C(O)c1cccn1-c1ccc2c(c1)OCCO2`: the “Percent Effect” value amounted to 28.73%.
Next, `CNC(=O)CN1CCC(CN(C)CCSc2ccccc2)CC1`: 4.331%; `Cc1ccc2[nH]c(C3CCN(CC(N)=O)CC3)nc2c1`: -20.2%.
On to `Cn1ccc2ccc(C(=O)NC3CCOC(C)(C)C3)cc21` (stereo not drawn), for which the “Percent Effect” value is on record as 33.83%.
As to `CN(C1CCCCC1)S(=O)(=O)N1CCN(Cc2ccon2)CC1`, the “Percent Effect” value is recorded as 27.01%.
Next, `Cc1nc(C)c(C(=O)N2CCCC2c2nnc3n2CCCCC3)s1` (stereo not drawn): 13.16%; `COCCc1noc(CNC(C)(CO)C2CCCCC2)n1` (stereo not drawn): 19.83%.
To `Cl.NC1CCc2nc(-c3ccncc3)nc(Nc3cccc(F)c3)c2C1` (stereo not drawn) belongs 61.47%.
Next, `CC(C)O[C@@H]1CC[C@H]2[C@H]1OCCN2C(=O)c1nn(C)c2ccccc12`: 4.286%; `O=C(Nc1nc(-c2ccccc2)ns1)N1CCC(F)CC1`: 13.41%.
As for `Cc1cc(C)n(-c2cncc(NCCNC(=O)C(C)C)n2)n1`, the “Percent Effect” value is recorded as 10.14%.
Next, `Nc1ncc(-c2ccc(C(F)(F)F)cc2)c(C2CCCNC2)n1` (stereo not drawn): 50.32%.
Next, `O=C(CCCOc1ccccc1)N1CCCC1Cn1cccn1` (stereo not drawn): -5.631%; `CC(Cn1cccn1)NCc1csc2c1CCCC2` (stereo not drawn): -0.7044%.
Next, `O=C1[C@H]2CCCC[C@H]2C(=O)N1c1cnn(Cc2cccc(F)c2)c1`: 24.19%; `Cc1nn(CC(C)C)c(N(C)C)c1CNCCCNS(C)(=O)=O`: 49.77%; `c1cnc(N2CCOCC3(CCCN(c4nncs4)C3)C2)cn1` (stereo not drawn): -8.424%.
For the compound `CCCNC(=O)c1cc(-c2ccn(C(C)C)n2)n2ccccc12`, the “Percent Effect” value came to 54.8%.
For the compound `COc1ccc(C)cc1NC(=O)c1coc(C)n1`, the “Percent Effect” value turned out to be 8.355%.
Turning to `CCc1oc(C(=O)N(C)Cc2ccncc2)cc1CN(CC)CC`, the “Percent Effect” value was determined as 3.07%.
To `CCn1cc(NC(=O)NC(CO)Cc2c[nH]c3ccccc23)cn1` (stereo not drawn) belongs -8.114%; to `CCOC1COC2(CCN(c3ccccn3)CC2)C1.O=C(O)C(F)(F)F` (stereo not drawn), 3.904%; to `Cc1ccc(-c2noc(C3CCN3C(=O)c3cc[nH]n3)n2)s1` (stereo not drawn), 52.32%.
`Cc1cccc(-c2nccnc2C2CCN(C)CC2)c1C`: the “Percent Effect” value is given as -15.39%.
Consider `O=C(c1cn(-c2ccccc2C(F)(F)F)nn1)N1CCSCC1`, for which the “Percent Effect” value stood at 17.85%.
Take `CN1C[C@@H](N)C[C@H]1C(=O)N1CCC(Cc2ccc(F)cc2)CC1`: the “Percent Effect” value turned out to be -16.49%.
For `CN(CC(=O)Nc1cccc(F)c1)Cc1nc(N)nc(N(C)C)n1`, the “Percent Effect” value was determined as 30.17%.
Next, `CCNC(=O)c1cn2cc(-c3ccccc3Cl)n(CC3CC3)c(=O)c2n1`: 93.59%; `CC[C@H]1CN(C(=O)c2cccc(-n3cnnc3)n2)CC[C@@]1(C)O`: -27.2%.
Take `CC(C)COC(=O)N1CCCN(C(C)c2nc(C(C)C)no2)CC1` (stereo not drawn): the “Percent Effect” value is given as 10.17%.
In the case of `CCN1c2ccc(-c3cncn3CC(=O)NC(C)(C)C)cc2CC1C.Cl` (stereo not drawn), the “Percent Effect” value was determined as -3.554%.
In the case of `CN(CC(=O)NC1(C)CCS(=O)(=O)C1)Cc1ccc(Br)cc1` (stereo not drawn), the “Percent Effect” value is reported as -6.576%.
In the case of `Cc1cc2nc(C(C)C)cc(N3CCC(O)CC3)n2n1`, the “Percent Effect” value is 7.748%.
With `COc1ccncc1NCc1cscn1`, the “Percent Effect” value is on record as 26.83%.
Next, `Cn1c2ccccc2c2ncn(CCCN3CCOCC3)c(=O)c21`: -22.77%; `COc1cccc(CN2CCN(c3cccc(C(C)C)n3)CC2)c1F`: 57.83%.
With `CN(C)C(=O)C1CN(Cc2ccc(C#N)cc2F)c2ccccc2O1` (stereo not drawn), the “Percent Effect” value worked out at 104.6%.
On to `CCN(CC)c1ccc(NS(=O)(=O)c2cnn(C)c2)cn1`, for which the “Percent Effect” value turned out to be 9.807%.
With `CCC1CCCCN1C(=O)Cn1nc(-c2ccc(C)s2)cc(N)c1=O` (stereo not drawn), the “Percent Effect” value was 45.47%.
For the compound `Cc1[nH]/c(=N\C(=O)c2csc(NC3CC3)n2)sc1C`, the “Percent Effect” value was determined as 53.16%.
In the case of `COc1ccc2[nH]cc(-c3ccnc(N4CCC(C)CC4)n3)c2c1`, the “Percent Effect” value is reported as 24.84%.
`COc1ccc2c(c1)C(=O)N(C)C1(CCN(C(=O)OC(C)(C)C)CC1)N2`: the “Percent Effect” value was determined as 105.8%.
To `O=C(Nc1ccccc1OC1CCOC1)c1cc[nH]n1` (stereo not drawn) belongs -18.84%.
Regarding `N#Cc1ncn(Cc2c(F)cccc2Cl)n1`, the “Percent Effect” value is 3.788%.
As to `Cc1noc([C@]23COC[C@H]2CN(C(=O)COC2CCCC2)C3)n1`, the “Percent Effect” value is reported as 1.713%.
Consider `Cn1nc2c(cc1=O)CN(CCc1nc3ccccc3c(=O)[nH]1)CC2`, for which the “Percent Effect” value is listed as 8.475%.
Consider `COc1cccc(CN(Cc2ccco2)Cc2[nH]cnc2C)c1.O=C(O)CC(O)(CC(=O)O)C(=O)O`, for which the “Percent Effect” value is listed as -15.02%.
`COc1ccc(CN(Cc2ccco2)Cc2[nH]cnc2C)c(OC)c1.O=C(O)CC(O)(CC(=O)O)C(=O)O`: the “Percent Effect” value was 39.21%.
Consider `CCc1ccc(NC(=O)c2ncc(C(N)=O)cc2Cl)cc1F`, for which the “Percent Effect” value is on record as 15.72%.
As for `COC(=O)c1ccc(N2CCC(N(C)c3ccccc3)CC2)nn1`, the “Percent Effect” value is recorded as 11.3%.
For `O=C(NC1CCN(CC2CC2)C1)N1CCC(OC2CCCCC2)CC1` (stereo not drawn), the “Percent Effect” value is on record as 28.71%.
Next, `CC1(C(=O)NC2CCCC2)CCCN(c2cnccn2)C1` (stereo not drawn): 15.8%; `NC(=O)Nc1cccc(Oc2ccccn2)c1`: 3.298%; `Cc1cnc(C(=O)N2CCCC3(CCN(c4cnn(C)c4)C3=O)C2)cn1` (stereo not drawn): -8.899%.
For the compound `Cn1cc(CN2CCc3nc4ccccc4c(=O)n3CC2)cn1`, the “Percent Effect” value is 52.34%.
Take `CC(C(=O)Nc1ccccc1Sc1ccccc1)S(C)(=O)=O` (stereo not drawn): the “Percent Effect” value is recorded as 13.38%.
As to `COc1cc(C2C3=C(COC3=O)Nc3[nH]nc(C)c32)cc(Br)c1O` (stereo not drawn), the “Percent Effect” value is 101.5%.
In the case of `Cc1ccc(-c2nnc(CCC(=O)N3CCCC3c3ccc[nH]3)o2)cc1` (stereo not drawn), the “Percent Effect” value is recorded as 45.95%.
As for `CNc1nc(C(=O)NCc2cccnc2N(C)C)cs1`, the “Percent Effect” value was 28.41%.
As to `CSCCC(NC(=O)c1ccco1)C(=O)N(C)Cc1ccsc1` (stereo not drawn), the “Percent Effect” value is on record as -9.579%.
Regarding `COc1cccc(CN(C)C(=O)CCC(=O)c2ccccc2)c1OC`, the “Percent Effect” value was 8.094%.
Regarding `CCOCC(=O)Nc1cc(-c2cccc(F)c2F)n[nH]1`, the “Percent Effect” value was determined as 57.77%.
To `COCCC(=O)N1CCCC1c1nc(C)c2c(n1)N(C)C(=O)CC2` (stereo not drawn) belongs 9.481%.
For `O=C(CCS(=O)(=O)C1CCCC1)N1CCCC1c1ccsc1` (stereo not drawn), the “Percent Effect” value came to -6.93%.
For `Cc1cc(NC(=O)CN2CCN(c3nccs3)C(C)C2)on1` (stereo not drawn), the “Percent Effect” value is on record as 22.95%.

The values above are taken from ChEMBL document CHEMBL3988442, “University of Dundee, Small-Polar-MMV Screening Library” (2021).
